Assay outcomes as filed in PubChem.
Compounds with a hit are over-represented: about 4.3% of the library has one in this group of screens.
dFosB act: mouse delta FosB homodimer activation. 0.99% of 340,000 active. activation, % at 25 µM. AID 493131. P13346. purified delta FosB, TAMRA-CDK5 oligo fluorescence polarization; percent of positive-control signal above neutral wells;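 active = mean activation above about 17%, with every replicate also reaching it, limit read from the data, passing the limit was not always enough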
Target sequence (P13346 whole entry, looked up): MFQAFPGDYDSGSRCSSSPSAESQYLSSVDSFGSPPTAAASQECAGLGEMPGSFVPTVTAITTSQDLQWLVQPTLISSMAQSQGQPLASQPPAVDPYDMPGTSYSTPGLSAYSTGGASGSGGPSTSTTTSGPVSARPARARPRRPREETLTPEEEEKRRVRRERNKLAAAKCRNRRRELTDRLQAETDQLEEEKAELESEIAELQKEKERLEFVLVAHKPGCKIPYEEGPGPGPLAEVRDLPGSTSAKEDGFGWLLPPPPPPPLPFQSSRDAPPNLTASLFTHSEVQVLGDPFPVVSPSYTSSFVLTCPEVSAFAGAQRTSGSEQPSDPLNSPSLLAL
UBC13 inh: inhibitors of human UBC13 polyubiquitin chain formation | 0.47% of 330,000 active | TR-FRET | P61088 | inhibition, % at 20 µM; in the data active = inhibition above about 45%, passing the limit was not always enough
Target sequence (P61088 whole entry, looked up): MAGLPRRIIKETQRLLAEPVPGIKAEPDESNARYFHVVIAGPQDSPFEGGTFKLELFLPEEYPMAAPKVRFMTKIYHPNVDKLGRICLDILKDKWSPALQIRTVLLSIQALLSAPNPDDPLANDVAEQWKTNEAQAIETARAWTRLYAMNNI
NALP1 inh: inhibitors of NALP1 inflammasome in yeast. inhibition, % at 10 µM. 0.61% of 280,000 active. S. cerevisiae NALP1/ASC/caspase-1 growth, X-gal OD620, 72 h; in the data active = inhibition mostly above about 24%, no sharp cut-off; inactive = mostly below about 32%
NR3A LBD binder: modulates the human NR3A ligand-binding domain; Tm shift relative to glycine control, % at 25 µM; 2.5% of 340,000 active; AID 1259313; NR3A LBD differential scanning fluorimetry, Tm shift; 0% = protein alone, 100% = glycine-bound protein;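 active = melting temperature shift of at least 10% of the positive control shift, at one fixed dose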
CR mimetic SO: lowers age-related superoxide in aged yeast cells. AID 2690. 0.18% of 330,000 active. S. cerevisiae aged cells, superoxide DHE fluorescence; active compounds read low. superoxide response (% of plate mean), % at 10 µM;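 active = superoxide response under a set limit, about three screen SD below normal, cut at about 65% in these data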;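 also: yeast aged for seven days with compound at 30 °C before DHE staining; 100% = average MFI of all compound-treated wells on the plate with controls excluded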
* hit, by the source's call; x = no result given; + = active, no number.

SMILES	dFosB act	UBC13 inh	NALP1 inh	NR3A LBD binder	CR mimetic SO
CCN1CCCc2cc(CN(CCN3CCOCC3)C(=S)Nc3cccc(Cl)c3)ccc21	-8.1	-4.4	-0.3	-1.3	91.8
O=S(=O)(c1ccccc1)c1cnn2c(C(F)(F)F)cc(-c3ccc(F)cc3)nc12	-2.5	1.5	16.0	14.2*	105.2
COc1ccc2nc(SCC(=O)Nc3ccccc3)[nH]c2c1	-15.1	-0.1	32.5	17.2*	69.1
Cc1sc2ncnc(OCC(=O)N3CC(=O)Nc4ccccc43)c2c1C	-4.2	-3.1	-1.7	-1.1	92.1
COc1cc(NC(=O)COc2ccc(Cl)cc2)ccc1-c1cc2ccccc2oc1=O	-4.8	13.3	20.5	10.2*	111.4
COc1ccccc1N1CCN(Cc2cc(=O)c(OCC(=O)NC(C)C)co2)CC1	-7.4	1.9	5.9	0.0	98.1
Nc1ccccc1SC1CC(=O)N(c2ccc3c(c2)OCCO3)C1=O (stereo not given)	15.1	3.2	x	1.5	97.1
COc1ccc(NC(=O)c2cc(-c3cc(C)cc(C)c3O)n[nH]2)cc1Cl	7.6	-18.2	6.6	35.6*	98.9
CC1CC(C)CN(S(=O)(=O)c2ccc3c(c2)NC(=O)C(C)C(=O)N3)C1 (stereo not given)	-7.9	6.7	7.8	-2.5	89.8
COc1ccc(C(=O)NC(=S)Nc2ccc(S(N)(=O)=O)cc2)cc1	4.5	1.5	1.8	-3.7	107.3
CC(=O)c1ccc(CCCCc2ccc(C(C)=O)cc2)cc1	0.1	x	x	6.8	x
CCOc1ccccc1-c1c2cc(O)c(=O)cc-2oc2cc(O)c(O)cc12	51.3*	x	1.9	-9.4	x
N#C/C(=C\c1ccc(Sc2ccc(Cl)cc2)o1)c1nc2ccccc2[nH]1	-6.0	x	32.3	14.7*	96.3
Cc1cc(-c2nc(C)c(C(=O)NN)s2)no1	-10.5	-0.2	13.7	-0.3	114.1
O=C(COC(=O)c1cccc(Br)c1)NCCNC(=O)COC(=O)c1cccc(Br)c1	-9.8	-2.0	-0.9	2.3	106.4
S=C(NCc1cccs1)Nc1cc(Cl)cc(Cl)c1	0.9	1.6	12.2	12.1*	108.5
CN(Cc1c(C(=O)N/N=C/c2ccc(O)cc2)nnn1-c1nonc1N)C1CCCCC1	28.6*	-17.6	25.1	-5.8	118.0
CCOC(=O)c1snc(-c2ccc(F)cc2)c1N	-1.1	-3.5	20.1	14.2*	110.5
CCOC(=O)/C=C1\Nc2ccccc2OC1=O	3.1	11.6	47.0*	0.5	79.5
O=C(Oc1cccc(/C=N/Nc2nc(N3CCOCC3)nc(N3CCOCC3)n2)c1)c1ccco1	-18.0	-2.3	0.0	-1.0	103.9
COc1ccc(Cl)cc1NC(=O)c1ccco1	-4.6	9.4	10.5	-0.3	93.3
CCOC(=O)N1CCN(C(=O)/C(=C/c2cccs2)NC(=O)c2ccc(OC)c(OC)c2)CC1	-7.2	-3.9	-1.9	0.2	102.6
CC1(C)Cc2c(cnn2-c2ccccc2)C(NC(=O)CCc2ccc(=O)[nH]n2)C1 (stereo not given)	-2.4	11.4	17.1	12.6*	104.1
COc1cccc(/C=N/NC(=O)c2ccc(-c3ccccc3)cc2)c1O	15.6	-17.3	7.4	26.1*	83.2
S=C(NCc1ccccc1)NCc1ccc(CNC(=S)NCc2ccccc2)cc1	13.2	-3.0	11.1	19.9*	80.6
SMILES	dFosB act	UBC13 inh	NALP1 inh	NR3A LBD binder	CR mimetic SO
CC(=O)c1c(O)c2ccccc2n(C(C)C)c1=O	-9.1	22.0	31.1*	0.4	81.1
O=C(Nc1ccc(-n2cc(Br)cn2)cc1)c1ccncc1	-6.3	1.6	17.0	-1.3	99.3
Cc1cccc(NC(=O)c2c(O)c3ccccc3[nH]c2=O)c1	1.6	4.8	36.6	1.7	98.1
COc1ccc(OC)c(/C=C2\S/C(=N/NC(=O)c3ccc4ccccc4c3)NC2=O)c1	-7.5	x	1.8	17.1*	78.4
Cc1cc(C)c(O)c(-c2cc(C(=O)NCCc3ccc(S(N)(=O)=O)cc3)[nH]n2)c1	-1.9	8.5	x	-5.1	100.1
COc1ccc(Nc2nc(NCc3ccco3)nc(N/N=C/c3ccccc3)n2)cc1	29.1*	0.2	-8.0	-2.5	105.9
COc1ccc(Nc2cc(C)c3ccc(O)cc3n2)cc1	13.8	0.4	+	-0.7	107.3
NC(=S)n1[nH]c(-c2ccc([N+](=O)[O-])cc2)c(N=Nc2ccc(O)cc2)c1=O	-3.4	-51.8	8.2	27.1*	103.6
CC(C)(C)CC(=O)Nc1cc2c3c(c1)CC(=O)N3CCC2	-0.7	-8.3	22.0	2.6	84.7
S=C(NCCCc1ccccc1)Nc1ccccc1Cl	-2.8	4.3	x	17.6*	114.2
C=CCNC(=O)/C(C#N)=C/c1ccccc1OCc1ccc(C(=O)OC)cc1	-16.2	3.7	18.8	33.7*	106.8
O=C(COC(=O)c1cc([N+](=O)[O-])ccc1NCCO)Nc1ccc2c(c1)OCO2	2.9	-5.3	5.6	-3.6	96.8
Cc1ccc(S(=O)(=O)N2CCN(c3ccccc3)CC2)s1	-0.1	9.6	x	3.8	101.4
COc1ccc(Cl)cc1/C=C(\C#N)C(N)=O	5.1	6.3	0.1	4.8	104.3
O=C(COC(=O)c1ccc2[nH]c3c(c2c1)CCCC3)Nc1ccc(Cl)cc1Cl	-14.7	8.0	2.0	27.0*	100.7
COc1cccc(/C=N/Nc2ccc([N+](=O)[O-])cc2)c1O	-9.5	-48.6	14.6	36.0*	100.9
CCOc1ccc(C(=O)Nn2cnnc2)cc1	-0.7	0.3	33.4*	1.8	115.0
CC(C)C1Nc2ccc(C(=O)NCCCN3CCOCC3)cc2NC1=O (stereo not given)	1.2	-0.7	20.3	-0.5	94.0
CN(c1ccc(OCC(=O)OCC(=O)Nc2ccc(OC(F)F)cc2)cc1)S(=O)(=O)c1cccs1	3.7	9.0	x	3.0	93.4
CC1CN(S(=O)(=O)c2cc(C(=O)NCCCN3CCCC3=O)ccc2Cl)CC(C)O1 (stereo not given)	-3.2	-5.8	x	0.3	95.6
O=C(COc1ccccc1)N1CCc2ccccc21	-0.4	1.9	-2.3	-1.3	77.9
CC[C@H](C)[C@@H](CN[C@H](CCCCNC)CNC)NCC1CCCC1	-0.9	6.3	-4.6	-1.4	96.5
COc1cc(/C=N/NC(=O)c2cccc(C)c2)ccc1OCC(=O)Nc1ccccc1	x	-1.1	x	18.9*	103.5
